Test results from PubChem BioAssay.
The source made the active and inactive calls.

Tests used:
[1] = target: Albumin (Bos taurus) (UniProt P02769); assay: compounds binding labelled BSA control protein – biochemical, small-molecule microarray, Alexa647 label, 635/667 nm fluorescence, artefact control for SMM control protein annotation, profiling panel (AID 1118); settings: BSA-A647 binding, fluorescence 635 nm, higher = more signal;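 further: score merges 667 nm emission intensity and signal-to-noise per printed compound spot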
[2] = probe aXIP binding to arrayed compounds – biochemical, NeuroSMM set, 635/667 nm fluorescence, primary screen (AID 1119); settings: small-molecule microarray, higher = more signal, called active from +8 up or from −8 down;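 further: probe is the protein aXip251-270 applied at 1 µg/mL to compound-printed slides; binding of probe to printed compounds measured as 667 nm fluorescence plus signal to noise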
[3] = probe aNOTCH3 binding on compound microarray – biochemical, small-molecule microarray, 635/667 nm fluorescence, primary screen (AID 1120); settings: higher = more signal;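 further: probe is a biotin-tagged antibody raised against NOTCH3 rather than NOTCH3 protein; score merges spot fluorescence near 667 nm with spot signal to noise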
[4] = probe aNOTCH2 binding on compound microarray – biochemical, small-molecule microarray, 635/667 nm fluorescence, primary screen (AID 1121); settings: higher = more signal;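 further: score merges feature fluorescence read at 667 nm with its signal to noise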
[5] = target: Carbonic anhydrase 2 (Homo sapiens) (UniProt P00918); assay: compounds binding carbonic anhydrase 2 – biochemical, small-molecule microarray, Alexa647-labelled CAII, profiling panel (AID 1122); settings: CAII-A647 binding fluorescence, higher = more signal
[6] = COS7 lysate on small-molecule microarray, probe aHis, 635 nm (AID 1123); settings: COS7 cell lysate, fluorescence, higher = more signal;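 further: z-score combines 667nm fluorescence intensity with signal-to-noise per printed compound spot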
[7] = probe aLAP1 signal on lysate-treated microarray – cell lysate, small-molecule microarray, COS7 lysate, primary screen (AID 1124); settings: probe aLAP1, fluorescence, higher = more signal;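 further: lysate comes from COS7 cells expressing LAP1 and is applied at 0.3 µg/mL; score merges spot fluorescence near 667 nm with signal-to-noise over triplicate slides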
[8] = tested on: Sam68 (KHDRBS1); assay: compounds binding KHDRBS1 protein – biochemical, small-molecule microarray, 635 nm fluorescence, primary screen (AID 1125); settings: higher = more signal;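 further: score merges 667 nm channel intensity with signal to noise over triplicate slides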
[9] = tested on: Chordin-like protein 2 (CHRDL2); assay: compounds binding chordin-like 2 – biochemical, small-molecule microarray, 635 nm fluorescence, primary screen (AID 1126); settings: fluorescence 635 nm, higher = more signal;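 further: printed compound slides probed with Chrdl2 protein at 4 µg/mL for 1 h at 4 C; score merges 667 nm emission intensity with signal to noise over three replicate slides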
[10] = target: Concanavalin-A (Canavalia ensiformis) (UniProt P02866); assay: compounds binding concanavalin A lectin – biochemical, small-molecule microarray, Alexa647 label, 635 nm, artefact control for SMM control protein annotation, primary screen (AID 1127); settings: ConA-A647 binding fluorescence, higher = more signal;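 further: z combines 667 nm emission intensity with signal-to-noise across three replicate slides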
[11] = compounds binding Alexa647 anti-His antibody – biochemical, small-molecule microarray, 635 nm fluorescence, artefact control for SMM control protein annotation, primary screen (AID 1128); settings: higher = more signal;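 further: score merges feature fluorescence with signal-to-noise for each printed compound spot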
[12] = tested on: Human papillomavirus type 1a E7 protein (residues 1-88); assay: HPV1a E7 small-molecule binders, primary screen, biochemical, small-molecule microarray, residues 1-88, 635 nm (AID 1129); settings: small-molecule microarray binding, fluorescence 635 nm; higher = more signal
[13] = target: Focal adhesion kinase 1 (Homo sapiens) (UniProt Q05397); assay: PTK2 protein binding on printed compound slides – biochemical, small-molecule microarray, 635/667 nm fluorescence, BSA, DTT, primary screen (AID 1130); settings: 635 nm fluorescence, higher = more signal;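 further: composite of spot emission at 667 nm and signal to noise over triplicate slides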
[14] = tested on: Fibrinogen (Alexa647-labelled); assay: Alexa647-fibrinogen binding to printed small molecules – biochemical, small-molecule microarray, 635/667 nm fluorescence, artefact control for SMM control-protein annotation, profiling panel (AID 1131); settings: fibrinogen-A647 binding fluorescence, higher = more signal;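 further: z-score merges 667 nm fluorescence with per-spot signal-to-noise over triplicate slides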
[15] = target: Follistatin (Homo sapiens) (UniProt P19883); assay: FST protein binding to printed compounds – biochemical, small-molecule microarray, 635/667 nm fluorescence, primary screen (AID 1132); settings: 635 nm fluorescence, higher = more signal
[16] = target: Fibroblast growth factor 2 (Homo sapiens) (UniProt P09038); assay: basic fibroblast growth factor binding to printed compounds – biochemical, small-molecule microarray, 635/667 nm fluorescence, primary screen (AID 1133); settings: FGF2, fluorescence 635/667, higher = more signal
[17] = JC-1 mitochondrial potential readout, lung cancer cells – cell-based, A549, JC-1 fluorescence, basal, 24 h, 100 nL, profiling panel (AID 1138); settings: higher = more signal;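 further: A549 lung adenocarcinoma cells under basal conditions with no added stimulus; test concentration not given here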
[18] = tested on: Lefty1; assay: Lefty1 protein binding to printed compounds – biochemical, small-molecule microarray, 635/667 nm fluorescence, primary screen (AID 1139); settings: fluorescence 635/667, higher = more signal
[19] = tested on: wheat germ agglutinin (Triticum aestivum), Alexa647-labelled; assay: Alexa647-WGA lectin binding to printed small molecules – biochemical, small-molecule microarray, 635/667 nm fluorescence, artefact control for SMM control-protein annotation, profiling panel (AID 1140); settings: WGA-A647 binding, 635 nm fluorescence, higher = more signal;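 further: score merges 667 nm feature emission with signal to noise over triplicate slides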
[20] = target: Luciferin 4-monooxygenase (Photinus pyralis) (UniProt P08659); assay: inhibition of purified Photinus pyralis luciferase – biochemical, luminescence, purified enzyme, 2006 set, primary screen (AID 1141); settings: purified firefly luciferase, SteadyGlo luminescence, 30 min; higher = more signal, called active from +8 up or from −8 down;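 further: cell-free assay with purified firefly luciferase at 100 ng per well in PBS; test concentration not given here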
Luciferin 4-monooxygenase (Photinus pyralis), sequence (P08659 whole entry, looked up): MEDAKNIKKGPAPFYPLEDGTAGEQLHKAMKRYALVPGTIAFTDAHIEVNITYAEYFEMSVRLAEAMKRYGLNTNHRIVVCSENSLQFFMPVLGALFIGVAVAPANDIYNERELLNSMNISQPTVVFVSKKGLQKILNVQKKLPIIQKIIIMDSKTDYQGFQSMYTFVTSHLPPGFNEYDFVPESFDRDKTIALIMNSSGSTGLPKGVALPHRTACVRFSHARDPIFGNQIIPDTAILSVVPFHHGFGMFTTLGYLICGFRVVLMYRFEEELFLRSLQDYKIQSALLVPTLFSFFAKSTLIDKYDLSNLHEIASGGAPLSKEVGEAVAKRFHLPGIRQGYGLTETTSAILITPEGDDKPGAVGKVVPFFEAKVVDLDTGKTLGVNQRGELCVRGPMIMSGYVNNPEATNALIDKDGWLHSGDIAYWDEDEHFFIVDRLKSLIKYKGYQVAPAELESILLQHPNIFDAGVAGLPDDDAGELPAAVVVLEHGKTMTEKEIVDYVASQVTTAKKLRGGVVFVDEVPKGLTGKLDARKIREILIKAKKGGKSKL

Focal adhesion kinase 1 (Homo sapiens), sequence (Q05397 whole entry, looked up): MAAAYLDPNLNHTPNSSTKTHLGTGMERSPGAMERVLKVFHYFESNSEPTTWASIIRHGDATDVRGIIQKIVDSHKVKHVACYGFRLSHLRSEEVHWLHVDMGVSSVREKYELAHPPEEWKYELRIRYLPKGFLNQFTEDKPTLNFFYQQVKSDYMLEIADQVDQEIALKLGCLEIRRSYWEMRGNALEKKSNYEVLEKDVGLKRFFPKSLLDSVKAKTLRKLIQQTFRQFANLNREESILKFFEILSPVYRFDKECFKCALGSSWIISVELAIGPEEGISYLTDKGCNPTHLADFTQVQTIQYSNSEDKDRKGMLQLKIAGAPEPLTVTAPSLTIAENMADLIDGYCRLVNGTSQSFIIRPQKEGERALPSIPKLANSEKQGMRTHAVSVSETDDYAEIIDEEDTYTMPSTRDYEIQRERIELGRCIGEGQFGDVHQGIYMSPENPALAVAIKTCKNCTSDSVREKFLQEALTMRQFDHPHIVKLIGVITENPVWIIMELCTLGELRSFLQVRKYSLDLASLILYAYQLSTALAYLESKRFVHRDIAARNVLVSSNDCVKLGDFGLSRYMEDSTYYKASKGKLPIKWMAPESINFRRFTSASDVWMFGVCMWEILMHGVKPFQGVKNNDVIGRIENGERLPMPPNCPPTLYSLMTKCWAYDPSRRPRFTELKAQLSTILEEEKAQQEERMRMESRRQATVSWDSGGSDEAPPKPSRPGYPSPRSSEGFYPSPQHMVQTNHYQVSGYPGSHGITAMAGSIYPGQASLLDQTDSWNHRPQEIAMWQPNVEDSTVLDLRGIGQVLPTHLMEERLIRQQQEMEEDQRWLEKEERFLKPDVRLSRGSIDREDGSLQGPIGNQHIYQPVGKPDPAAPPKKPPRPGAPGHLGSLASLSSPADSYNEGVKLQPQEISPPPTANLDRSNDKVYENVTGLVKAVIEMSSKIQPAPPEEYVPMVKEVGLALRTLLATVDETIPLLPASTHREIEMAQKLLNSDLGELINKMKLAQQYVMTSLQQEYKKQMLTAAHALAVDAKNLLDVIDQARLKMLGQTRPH
Follistatin (Homo sapiens), sequence (P19883 whole entry, looked up): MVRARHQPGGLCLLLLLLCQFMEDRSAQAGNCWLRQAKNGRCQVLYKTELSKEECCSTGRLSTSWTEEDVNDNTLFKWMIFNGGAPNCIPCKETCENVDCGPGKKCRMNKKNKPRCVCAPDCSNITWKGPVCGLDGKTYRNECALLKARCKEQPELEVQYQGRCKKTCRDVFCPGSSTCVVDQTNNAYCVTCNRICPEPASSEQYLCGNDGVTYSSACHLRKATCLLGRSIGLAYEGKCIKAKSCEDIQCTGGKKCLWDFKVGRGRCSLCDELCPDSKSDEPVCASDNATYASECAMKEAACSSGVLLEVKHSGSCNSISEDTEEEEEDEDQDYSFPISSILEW
Concanavalin-A (Canavalia ensiformis), sequence (P02866 whole entry, looked up): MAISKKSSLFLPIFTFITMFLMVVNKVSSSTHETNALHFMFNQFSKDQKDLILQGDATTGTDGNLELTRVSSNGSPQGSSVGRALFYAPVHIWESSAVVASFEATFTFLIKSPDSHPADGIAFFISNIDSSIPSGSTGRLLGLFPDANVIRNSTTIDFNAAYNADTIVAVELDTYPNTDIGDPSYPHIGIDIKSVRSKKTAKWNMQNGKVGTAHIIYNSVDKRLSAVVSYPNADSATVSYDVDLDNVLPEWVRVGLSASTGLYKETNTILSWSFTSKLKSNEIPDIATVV
Fibroblast growth factor 2 (Homo sapiens), sequence (P09038 whole entry, looked up): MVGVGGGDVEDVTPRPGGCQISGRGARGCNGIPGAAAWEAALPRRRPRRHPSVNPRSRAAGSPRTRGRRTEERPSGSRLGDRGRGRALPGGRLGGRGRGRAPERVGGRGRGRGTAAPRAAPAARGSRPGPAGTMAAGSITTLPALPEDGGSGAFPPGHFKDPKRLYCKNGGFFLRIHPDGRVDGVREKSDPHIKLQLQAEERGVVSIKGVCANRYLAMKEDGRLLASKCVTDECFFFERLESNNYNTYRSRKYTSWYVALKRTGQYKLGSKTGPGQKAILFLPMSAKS
Albumin (Bos taurus), sequence (P02769 whole entry, looked up): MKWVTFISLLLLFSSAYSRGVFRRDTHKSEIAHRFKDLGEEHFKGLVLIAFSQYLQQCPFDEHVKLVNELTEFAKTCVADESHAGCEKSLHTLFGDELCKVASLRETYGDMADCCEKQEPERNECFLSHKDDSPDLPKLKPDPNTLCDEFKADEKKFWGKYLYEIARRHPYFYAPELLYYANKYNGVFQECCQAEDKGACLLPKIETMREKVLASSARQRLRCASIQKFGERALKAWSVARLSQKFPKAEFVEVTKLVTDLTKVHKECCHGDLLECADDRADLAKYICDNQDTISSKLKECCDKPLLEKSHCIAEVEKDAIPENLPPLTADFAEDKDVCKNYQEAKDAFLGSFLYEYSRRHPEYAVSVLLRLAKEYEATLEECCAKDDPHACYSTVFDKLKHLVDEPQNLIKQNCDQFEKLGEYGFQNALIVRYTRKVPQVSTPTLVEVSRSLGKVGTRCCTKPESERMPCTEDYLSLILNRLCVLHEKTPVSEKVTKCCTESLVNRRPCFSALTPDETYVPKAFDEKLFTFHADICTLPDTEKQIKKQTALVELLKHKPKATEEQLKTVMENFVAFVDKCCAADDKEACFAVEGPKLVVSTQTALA

SMILES	composite z-score [1]	composite Z-score [2]	composite z-score [3]	composite z-score [4]	composite z-score [5]	composite z-score [6]	composite z-score [7]	composite z-score [8]	composite z-score [9]	composite z-score [10]	composite z-score [11]	composite z-score [12]	composite z-score [13]	composite z-score [14]	composite z-score [15]	composite z-score [16]	z-score [17]	composite z-score [18]	composite z-score [19]	z-score [20]
C#CCCCON=C1C[C@@H](O)[C@@H](O)[C@@H]2[C@@H]3C(=O)N(c4cccc(Oc5ccccc5)c4)C(=O)[C@@H]3CC[C@H]12	-0.302	1.27 (inactive)	-0.373	-0.14	0.709	0.0922	0.762	-0.582	-0.771	-0.387	0.247	-0.936	-0.427	-1.13	-0.446	-0.455	0.8	-0.275	0.272	0.134 (inactive)
Cc1ccc(S(=O)(=O)n2c3ccccc3c3nnc(C(=O)c4ccccc4)nc32)cc1	-0.563	0.0578 (inactive)	0.12	0.012	-0.141	-0.111	0.246	-0.472	0.261	0.0083	-0.252	-0.0414	-0.0158	-1.08	0.583	0.978	-1.99	0.0671	-0.218	-4.76 (inactive)
CCCNC(=O)OC[C@H]1O[C@H](CCON=C(C)CCN2CCCc3nc(C)c(C)cc32)C=C[C@@H]1Oc1ccc(OC)cc1	0.727	0.475 (inactive)	0.0894	-0.0846	0.147	1.21	0.0156	1.29	0.0783	0.925	1.4	1.09	0.664	0.808	0.585	0.499	1.85	0.252	0.625	0.326 (inactive)
COc1ccc(COC(=O)NN=C2C[C@@H](O)[C@@H](O)[C@@H]3[C@@H]4C(=O)N(Cc5ccccc5)C(=O)[C@@H]4CC[C@H]23)cc1	0.719	-0.201 (inactive)	0.0418	-0.348	-0.17	0.341	-0.173	0.0827	-0.709	-0.266	-0.382	-0.111	0.0115	-0.519	-0.311	-0.977	0.235	-0.403	0.266	0.893 (inactive)
CCc1cc2c(nc1CC)CCN(CCC(C)=NO[C@@H](C)c1cn([C@H](CO)Cc3ccccc3)nn1)C2	-0.0957	0.117 (inactive)	-0.0072	-0.0956	0.317	-0.0909	0.12	-0.0161	0.231	0.0209	1.62	-0.452	-0.0908	0.996	0.595	0.0391	2.07	0.529	0.307	-0.896 (inactive)
CO[C@@H]1COC(=O)[C@H](CCSC)NC(=O)CC=C[C@@H](C)COC(=O)CCC[C@H]1C	-0.978	1.81 (inactive)	-0.0284	-0.147	-0.654	-1.31	1.01	0.973	1.68	-1.11	-0.252	-1.17	-0.798	-2.26	1.44	1.97	0.803	1.84	-0.65	1.05 (inactive)
